# Assay results published in PubChem BioAssay.
# A number with no mark means an inactive call. The rule behind the calls is not given here.
# Molecular target: Pantothenate synthetase (Mycobacterium tuberculosis (strain ATCC 25618 / H37Rv)) (UniProt P9WIL5)
# Experiment: Coupled enzyme confirmation of inhibitors against recombinant Mtb PanC (AID 375);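 note: 0% = full reaction with vehicle and 100% = no enzyme background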
# Settings: coupled enzyme assay; at 10 µM, stronger effect = higher value
# Pantothenate synthetase (Mycobacterium tuberculosis (strain ATCC 25618 / H37Rv)), sequence (P9WIL5 whole entry, looked up): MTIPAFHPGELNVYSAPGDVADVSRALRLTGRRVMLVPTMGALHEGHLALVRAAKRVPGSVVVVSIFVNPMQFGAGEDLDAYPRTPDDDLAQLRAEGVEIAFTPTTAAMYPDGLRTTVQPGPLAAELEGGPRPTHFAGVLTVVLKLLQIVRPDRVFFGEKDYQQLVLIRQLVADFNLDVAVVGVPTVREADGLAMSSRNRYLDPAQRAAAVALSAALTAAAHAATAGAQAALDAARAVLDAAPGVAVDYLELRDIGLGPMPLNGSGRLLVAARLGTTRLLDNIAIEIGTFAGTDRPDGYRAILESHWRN
row,Structure (SMILES),inhibition
1,COc1ccc(OC)c(NC(=O)CSc2ncccc2C(=O)O)c1,0%
2,COc1ccccc1-c1nnc(SCc2ccccn2)n1C,0%
3,Cc1ccc(S(=O)(=O)C2(C(=O)Nc3cccnc3)CC2)cc1,1%
4,CCN(CC)C(=O)C1=C(C)Nc2nnnn2C1c1cccnc1 (stereo not given),0%
5,CCOC(=O)C1=C[C@]2(CC)CCCN3CCc4c(n1c1ccccc41)[C@@H]32,4%
6,O=C(C1COc2ccccc2O1)N1CCCC1 (stereo not given),0%
7,CN(C)CCCn1c(N)c(C#N)c2nc(C#N)c(C#N)nc21,0%
8,COc1ccc(-c2noc(C3CCCN(C(=O)CCc4ccccc4)C3)n2)cc1 (stereo not given),0%
9,COc1ccc(C(CNC(=O)c2ccc(OCC3CCCO3)cc2)N2CCOCC2)cc1 (stereo not given),0%
10,O=C(CSc1ncnc2sc3c(c12)CCCCC3)NCc1ccco1,3%
11,O=c1cnnc(NCc2ccccc2)[nH]1,0%
12,CC1CCC2C(C1)c1sc(=O)[nH]c1SC2(C)C (stereo not given),2%
13,Cn1c(NC(=O)c2ccccc2NC(=O)C(C)(C)C)nc2ccccc21,0%
14,C=CCOc1ccc(/C=N/n2cncn2)cc1OC,0%
15,C(=N/n1c2ccccc2c2ccccc21)/c1ccco1,0%
16,Cc1ccccc1-n1c(Cn2c(=O)sc3ccccc32)nnc1SCC(N)=O,3%
17,CC(c1ccccc1)N1C(=O)c2ccc(C(=O)NCc3ccco3)cc2C1=O (stereo not given),1%
18,COC(=O)c1[nH]c(C)c(/C(O)=C2\C(=O)C(=O)N(CCN(C)C)C2c2ccccc2OC)c1C (stereo not given),1%
19,O=C(CSc1nc2ccccc2n1CC(=O)N1CCCC1)Nc1nccs1,0%
20,O=C(CSCc1n[nH]c(=O)[nH]1)NCCOc1cccc(Oc2ccccc2)c1,1%

row,Structure (SMILES),inhibition
1,Cc1cc(C)c(NC2=NCC(=O)N2C2CCCCC2)c(C)c1,0%
2,CSc1ccccc1NC(=O)CN(Cc1ccccc1)S(C)(=O)=O,0%
3,COc1ccc(-c2nc(CSCC(=O)NCc3ccc4c(c3)OCO4)c(C)o2)cc1OC,0%
4,O=C(Cn1cnc2c(cnn2-c2ccccc2)c1=O)NCCc1ccccc1,0%
5,Cc1ccc(OC(=O)NC2CCS(=O)(=O)C2)cc1C (stereo not given),0%
6,COc1ccc(CCNS(=O)(=O)c2ccc(C(=O)NCc3ccco3)cc2)cc1OC,0%
7,COc1ccccc1Nc1nc(N)nc(CN2CCN(c3ccccc3F)CC2)n1,0%
8,Cn1cc(C(=O)c2ccc(F)cc2)cc1-c1nc2ccccc2n1C,6%
9,O=C(Cc1cccs1)Nc1ccccc1NC(=O)Cc1cccs1,0%
10,CCN(CC(=O)Nc1ccc2c(c1)OCCO2)Cc1cc(=O)oc2cc(C)c(C)cc12,0%
11,CCN(CC(=O)O)S(=O)(=O)c1cc(Cl)ccc1Cl,0%
12,O=C(C1CCCN(S(=O)(=O)c2cccnc2)C1)N1CCn2c1nc1ccccc12 (stereo not given),0%
13,CCCCN(CC)CCNC(=O)c1cc2c(C)nc3ccccc3c2o1,10%
14,COc1ccc(Cn2nnnc2C(c2ccccn2)N2CCN(c3cc(Cl)ccc3C)CC2)cc1 (stereo not given),0%
15,COC(=O)c1c(-c2cccs2)csc1NC(=O)CN1CCOCC1,0%
16,CCC(c1nnnn1C(C)(C)C)N1CCN(C2CCCC2)CC1 (stereo not given),4%
17,CC1CCCc2sc3nc(NCc4ccco4)n4ncnc4c3c21 (stereo not given),0%
18,Cc1ccc(-n2cnnn2)c2cccnc12,5%
19,COc1ccc(OC)c(Nc2nc(-c3cccs3)cs2)c1,0%
20,O=C(CSc1nnnn1-c1ccccc1)Nc1nsc(-c2ccc(Cl)cc2)n1,0%
